# Test results: the supplement of paper PMC8728848
# Shown is part of a subset that was picked to be rich in the strongest signals.
# B1: PfulAvr4 (Pseudocercospora fuligena) (protein)
# chain: HHHHHHDYKDDDDKTYVQDKTPAFVCPAADIKTTKCLGPKDCLYPSPKTCNGYIQCSPADDSYLTGIIHEMPCPSGLLWNDNKKWCDWPENTTCGLVKSAGATEVDATKQGPTPGKYHG
# Experiments:
# Test in all cases: glycan array binding signal (z-score within array); higher = stronger binding
# Conditions in all cases: glycan notation: IUPAC condensed, linker removed
# Gal(b1-6)Gal = molecular target: Gal(b1-6)Gal
# In short: (§1)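 Glycan array data were curated from 3228 arrays in the Consortium for Functional Glycomics database and kept only where the protein sequence was available. Glycan names were converted to IUPAC-condensed notation, and columns mapping to the same glycan were averaged. The binding signal is a within-array Z-score, averaged across arrays of the same protein sequence at different concentrations or buffers and across linkers. Negative Z-scores can be read as non-binding.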
# Gal3S6S(b1-4)GlcNAc = molecular target: Gal3S6S(b1-4)GlcNAc
# In short: as §1
# Gal6S(b1-4)GlcNAc = molecular target: Gal6S(b1-4)GlcNAc
# In short: as §1
# [1] = molecular target: GalNAc(b1-4)GlcNAc(b1-3)GalNAc(b1-4)GlcNAc
# In short: as §1
# [2] = molecular target: GalNAc3S(b1-4)[Fuc(a1-3)]GlcNAc
# In short: as §1
# [3] = molecular target: GlcNAc(a1-3)Gal(b1-4)GlcNAc
# In short: as §1
# [4] = molecular target: GlcNAc(a1-4)Gal(b1-4)GlcNAc(b1-3)Gal(b1-4)GlcNAc(b1-3)Gal(b1-4)GlcNAc
# In short: as §1
# [5] = molecular target: GlcNAc(b1-2)[GlcNAc(b1-4)]Man(a1-3)[GlcNAc(b1-2)Man(a1-6)]Man(b1-4)GlcNAc(b1-4)GlcNAc
# In short: as §1
# [6] = molecular target: GlcNAc(b1-3)Gal(b1-4)GlcNAc(b1-3)Gal(b1-4)GlcNAc(b1-2)[GlcNAc(b1-3)Gal(b1-4)GlcNAc(b1-3)Gal(b1-4)GlcNAc(b1-6)]Man(a1-6)[GlcNAc(b1-3)Gal(b1-4)GlcNAc(b1-3)Gal(b1-4)GlcNAc(b1-2)Man(a1-3)]Man(b1-4)GlcNAc(b1-4)[Fuc(a1-6)]GlcNAc
# In short: as §1
# [7] = molecular target: GlcNAc(b1-3)Gal(b1-4)GlcNAc(b1-3)Gal(b1-4)GlcNAc(b1-3)Gal(b1-4)GlcNAc(b1-2)[GlcNAc(b1-3)Gal(b1-4)GlcNAc(b1-3)Gal(b1-4)GlcNAc(b1-3)Gal(b1-4)GlcNAc(b1-6)]Man(a1-6)[GlcNAc(b1-3)Gal(b1-4)GlcNAc(b1-3)Gal(b1-4)GlcNAc(b1-3)Gal(b1-4)GlcNAc(b1-2)Man(a1-3)]Man(b1-4)GlcNAc(b1-4)[Fuc(a1-6)]GlcNAc
# In short: as §1
# GlcNAc(b1-3)Man = molecular target: GlcNAc(b1-3)Man
# In short: as §1
# [8] = molecular target: GlcNAc(b1-3)[GlcNAc(b1-4)][GlcNAc(b1-6)]GlcNAc
# In short: as §1
# [9] = molecular target: GlcNAc(b1-4)GlcNAc(b1-4)GlcNAc(b1-4)GlcNAc(b1-4)GlcNAc(b1-4)GlcNAc
# In short: as §1
# Kdn(a2-3)Gal(b1-4)Glc = molecular target: Kdn(a2-3)Gal(b1-4)Glc
# In short: as §1
# Kdn(a2-6)Gal(b1-4)GlcNAc = molecular target: Kdn(a2-6)Gal(b1-4)GlcNAc
# In short: as §1
# [10] = molecular target: Man(a1-3)[Man(a1-6)]Man(a1-6)[Man(a1-2)Man(a1-3)]Man(b1-4)GlcNAc(b1-4)GlcNAc
# In short: as §1
# [11] = molecular target: Man(a1-3)[Man(a1-6)]Man(a1-6)[Man(a1-3)]Man
# In short: as §1
# [12] = molecular target: Man(a1-3)[Man(a1-6)]Man(a1-6)[Man(a1-3)]Man(b1-4)GlcNAc(b1-4)GlcNAc
# In short: as §1
# [13] = molecular target: Man(a1-3)[Man(a1-6)]Man(b1-4)GlcNAc(b1-4)[Fuc(a1-6)]GlcNAc
# In short: as §1
# Man(a1-6)Man = molecular target: Man(a1-6)Man
# In short: as §1
# [14] = molecular target: Neu5Ac(a2-3)Gal(b1-3)GlcNAc(b1-2)Man(a1-3)[Neu5Ac(a2-3)Gal(b1-3)GlcNAc(b1-2)Man(a1-6)]Man(b1-4)GlcNAc(b1-4)GlcNAc
# In short: as §1
# [15] = molecular target: Neu5Ac(a2-3)Gal(b1-3)GlcNAc(b1-6)GalNAc
# In short: as §1
# [16] = molecular target: Neu5Ac(a2-3)[Neu5Ac(a2-6)]GalNAc
# In short: as §1
# [17] = molecular target: Neu5Ac(a2-6)Gal(b1-4)GlcNAc(b1-2)Man(a1-3)[Gal(b1-4)GlcNAc(b1-2)Man(a1-6)]Man(b1-4)GlcNAc(b1-4)GlcNAc
# In short: as §1
# [18] = molecular target: Neu5Ac(a2-6)Gal(b1-4)GlcNAc(b1-2)Man(a1-3)[Man(a1-6)]Man(b1-4)GlcNAc(b1-4)GlcNAc
# In short: as §1
# [19] = molecular target: Neu5Ac(a2-8)Neu5Ac(a2-3)Gal(b1-4)Glc
# In short: as §1
# [20] = molecular target: Neu5Ac(a2-8)Neu5Ac(a2-8)Neu5Ac(a2-3)[GalNAc(b1-4)]Gal(b1-4)Glc
# In short: as §1
# [21] = molecular target: Neu5Gc(a2-3)Gal(b1-3)GlcNAc
# In short: as §1
binder,measurement,setting,value
B1,glycan array binding signal (z-score),Gal(b1-6)Gal,-0.156
same,glycan array binding signal (z-score),Gal3S6S(b1-4)GlcNAc,0.034
same,glycan array binding signal (z-score),Gal6S(b1-4)GlcNAc,-0.128
same,glycan array binding signal (z-score),[1],-0.127
same,glycan array binding signal (z-score),[2],-0.134
same,glycan array binding signal (z-score),[3],-0.093
same,glycan array binding signal (z-score),[4],-0.059
same,glycan array binding signal (z-score),[5],-0.053
same,glycan array binding signal (z-score),[6],-0.049
same,glycan array binding signal (z-score),[7],-0.07
same,glycan array binding signal (z-score),GlcNAc(b1-3)Man,0.804
same,glycan array binding signal (z-score),[8],-0.124
same,glycan array binding signal (z-score),[9],23.3
same,glycan array binding signal (z-score),Kdn(a2-3)Gal(b1-4)Glc,0.189
same,glycan array binding signal (z-score),Kdn(a2-6)Gal(b1-4)GlcNAc,0.004
same,glycan array binding signal (z-score),[10],0.011
same,glycan array binding signal (z-score),[11],-0.076
same,glycan array binding signal (z-score),[12],-0.097
same,glycan array binding signal (z-score),[13],-0.095
same,glycan array binding signal (z-score),Man(a1-6)Man,-0.118
same,glycan array binding signal (z-score),[14],1.27
same,glycan array binding signal (z-score),[15],-0.082
same,glycan array binding signal (z-score),[16],-0.131
same,glycan array binding signal (z-score),[17],3.32
same,glycan array binding signal (z-score),[18],-0.088
same,glycan array binding signal (z-score),[19],-0.074
same,glycan array binding signal (z-score),[20],-0.132
same,glycan array binding signal (z-score),[21],-0.161
